In the supplement of paper PMC3334620:
Over roughly 33,000 sequences, “E-score (-0.5 to 0.5)” has its median near -0.01; the highest 2% begin near 0.26. Many of the other results were omitted from the sample, so the highest values are more common in it than they were.

What follows are sequences tested against Ste12 (UniProt P13574) (assay: PBM E-score (8-mer binding enrichment) (E-score (-0.5 to 0.5)); higher = stronger / more preferred TF binding). Details: protein concentration: 200 nM; construct: GST-DNA-binding domain.
Sequence of UniProt P13574 (P13574 whole entry, the tested form may be a part): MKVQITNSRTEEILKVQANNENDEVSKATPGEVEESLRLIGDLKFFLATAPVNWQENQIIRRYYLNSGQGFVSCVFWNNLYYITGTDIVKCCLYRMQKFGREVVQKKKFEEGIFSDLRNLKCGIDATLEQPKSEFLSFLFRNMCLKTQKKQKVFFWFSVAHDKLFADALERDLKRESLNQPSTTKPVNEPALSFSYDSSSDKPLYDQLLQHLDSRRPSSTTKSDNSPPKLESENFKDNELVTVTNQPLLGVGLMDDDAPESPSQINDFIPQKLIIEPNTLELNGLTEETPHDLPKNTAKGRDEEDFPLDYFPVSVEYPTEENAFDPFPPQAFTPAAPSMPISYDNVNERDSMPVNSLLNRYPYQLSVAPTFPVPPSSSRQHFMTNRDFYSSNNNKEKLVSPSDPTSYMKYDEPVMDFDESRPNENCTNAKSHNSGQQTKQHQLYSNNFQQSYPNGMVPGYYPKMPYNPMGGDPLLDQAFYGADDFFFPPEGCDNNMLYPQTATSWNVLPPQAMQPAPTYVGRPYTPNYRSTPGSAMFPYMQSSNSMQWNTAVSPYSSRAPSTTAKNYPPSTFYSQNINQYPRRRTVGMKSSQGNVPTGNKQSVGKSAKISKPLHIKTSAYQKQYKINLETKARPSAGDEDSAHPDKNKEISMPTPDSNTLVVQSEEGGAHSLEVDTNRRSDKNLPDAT
Procedure: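 Universal 'all 10-mer' protein binding microarrays (Agilent AMADID 015681) probed with GST-tagged S. cerevisiae TFs (full-length or DBD) made by in vitro transcription/translation (PURExpress), about 100-200 nM. Bound TF was detected with fluorescent anti-GST. Each ungapped 8-mer (which stands for itself and its reverse complement) is scored by the PBM enrichment score (E-score), a modified Wilcoxon-Mann-Whitney statistic from -0.5 to +0.5, computed with the Universal PBM Analysis Suite. Scale: above 0.35 generally sequence-specific binding.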

Sequence	PBM E-score
GGGGCTAA	-0.0575
CACCTAAA	0.0511
GCTCGCCA	-0.0532
ATCAAAAA	0.316
CCTCAAAA	0.198
AATGTTTC	0.318
AGATTATC	-0.0475
CCGGTTTC	0.298
CAGCGTCG	-0.0332
AAAATATT	0.266
TCTAACAA	0.127
CTTGAAAC	0.479
AGGCGGGG	0.269
TAGTTTGA	0.0916
ACAGTTTG	0.016
CTCCCGTC	0.0578
AAATGATA	0.292
CTGAAACA	0.495
CGACCTTA	0.111
ACCCAGAT	0.0125
GCTTGTGA	-0.0847
ATGTAACA	0.288
TATTTGCA	0.0371
CATTGAAA	0.247
CTGTTTGA	0.308
CAATCCCG	0.321

Sequence	PBM E-score
GAATTAAC	0.00892
ACACATCC	-0.0267
AATTTTAT	0.217
GTTTTTTA	0.149
AACAATTC	0.124
ATTTTACC	0.277
ACAAGTTC	-0.00961
ACCTTATG	0.0329
AAAAACAC	0.233
GCACAAAA	0.165
CACTATTC	0.0168
AACATAAC	0.0575
ATATGAAA	0.346
TAGAGAAA	0.0197
AAGTGGGC	-0.0304
AAAACAGG	-0.0182
ATTTCAAG	0.0717
AAAATATC	0.147
AATGAATG	0.292
CAAAGTCG	0.0234
GCGGGAAA	0.121
CGCAGGCA	-0.062
AAGATTGC	-0.0392
CGAGGTAG	-0.219
ATGTTCAC	0.0173
GCTAGACA	-0.118

Sequence	PBM E-score
AATATCAA	0.283
CAAACGCG	0.292
CAACATAA	0.189
CACCCATA	0.105
TGAGGTAA	0.128
CGAAAAGA	0.242
AGGAGGGA	-0.0567
CTCTAGAG	-0.162
CGCTGGTA	-0.118
GCTTAAAA	0.31
GTTGCGAA	0.093
CCGGCTCC	-0.0246
GTATGAAC	-0.018
GGTTGAGA	-0.103
CACCATAA	0.136
CATTTTCA	0.273
CCATGAAA	0.252
GGACCCGA	-0.0164
AATTTTAG	0.105
GGTTAGCA	-0.0625
GCGTTTCA	0.476
CAACTTGA	0.0746
CGAAGACG	-0.13
GAGCGAGC	-0.00859
CTCGCACA	0.127
CGCCCCAC	0.272

Sequence	PBM E-score
CAGGTTCA	-0.0316
GAAACACA	0.408
CGTTTCAA	0.46
CTCGTGAC	0.0961
ACGTAAAG	0.0191
AGGCTTCG	-0.158
ATAGGATG	0.149
ATACCACG	0.0272
AAAACGAC	0.0623
AAAGATAC	0.0821
AAACAATA	0.274
CAATCCCA	-0.0795
AACCCACA	-0.0351
ATCAATTG	0.154
GCAAGCAC	-0.125
AAGACATG	-0.137
AGTTATAA	0.133
TCTCTCAA	0.0783
CGCTCCTC	-0.106
CGTGGGGA	0.0623
ATATCATC	0.141
GCCTCTAC	-0.239
AATACAAC	0.157
TCAAAAGA	0.202
CACTTCGC	0.0953
CGGTTTCA	0.452

Sequence	PBM E-score
GCCCCTCC	0.445
CATAAAAG	0.0283
TTCATAAA	0.324
AGGAGTAA	-0.0677
TGGCCCCA	-0.094
CATCCCAA	0.0892
CCCGTTGC	-0.145
AACAAGTT	0.154
GATTATTA	0.196
CTTGTTGC	0.00409
GAGATGGA	-0.167
ATCTTATA	0.0647
CATTCGAA	0.11
GCTTCCAC	-0.11
AATGTTTA	0.174
ATCTCTTA	0.197
ATCACTAC	-0.117
CTGTTTCC	0.0865
AAAAATCT	0.318
GCGACCTA	-0.062
TATTCAGA	0.029
AAACATCA	0.328
AAAACACG	0.304
AATGATAC	0.278
ACATCTTA	-0.0589
ATATTCAT	0.227

Sequence	PBM E-score
AACCAATA	0.195
GGGAAAAA	0.272
TCTTTTAA	0.142
GCCCCACA	0.101
CCAAACGG	-0.0425
CCGTTTCA	0.46
CCTGTTTC	0.32
AGTGGTAT	-0.0443
AGGGCCAC	-0.202
CAGATCAA	0.00349
AAATTCTC	0.105
GCAAACAA	0.146
AATTAATT	0.254
GGAATGGA	0.0113
CAAATGAA	0.238
GCGCGCGC	0.353
CAATACAC	0.0704
ATTCCACC	0.113
GTTCAGAA	-0.0378
AACGCTTA	-0.0484
ACCTGCAA	-0.0499
ACCTGTCA	0.0912
CAAACGTC	0.0704
CGCGCGCG	0.262
AAACTGTA	0.135
CCAGGCTC	-0.124

Sequence	PBM E-score
AATTGAAA	0.412
TAACGTAA	0.191
ACTGTGGA	-0.123
GAAACACC	0.311
GTTCAGTA	-0.0836
CAAAATAA	0.33
TCTTACAA	0.0356
ACGACTAT	-0.0677
ACCTCCCC	0.161
CTCAAAAA	0.178
GTGTATTA	0.25
CCCCCACC	-0.207
CAACAGCA	0.021
GAATAATC	0.00357
CTCACTAC	0.00581
AATTTTTG	0.321
GTGTAAAA	0.15
CCATTTTC	0.0892
ACCCCGCC	0.41
GTGCGCAA	-0.0274
ATTCGAAG	-0.0567
